Rows were chosen to be rich in hits. Some 4.1% of all compounds tested hit in one or more screens of this group.
TIM10 inh – growth inhibitors of isogenic TIM10 control yeast, primary screen, counter-screen for tim10-1 yeast inhibitor project, luminescence, uHTS; inhibition, % at 10 µM; actives 1.4% (n = 330,000); S. cerevisiae TIM10 strain growth, BacTiter-Glo luminescence, 24 h;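 active = inhibition of 40% or more at the single tested concentration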;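 also: wild-type TIM10 isogenic control strain grown at permissive 25 °C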
NALP3 yeast inh – NALP3 inflammasome inhibitors in reconstituted yeast, primary screen, luminescence, uHTS; AID 2825, 2010; actives 0.39% (n = 330,000); Yeast reconstituted NLRP3/ASC/caspase-1, beta-gal luminescence, 24 h; inhibition, % at 10 µM;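 active = inhibition of 50% or more; inactive = inhibition below 50%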
tim10-1 inh – growth inhibitors of tim10-1 mutant yeast, primary screen, luminescence, uHTS. S. cerevisiae tim10-1 ts strain growth, BacTiter-Glo, 24 h. inhibition, % at 20 µM. actives 2.2% (n = 330,000);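 active = inhibition of at least 40%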;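 also: mutant grown at 25 °C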
tim23-1 inh – growth inhibitors of tim23-1 mutant yeast, primary screen, luminescence, uHTS; S. cerevisiae tim23-1 growth, BacTiter-Glo luminescence, 24 h; inhibition, % at 20 µM; actives 1.3% (n = 330,000); AID 463212, 2010;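 active = growth inhibition of the mutant yeast at or above 50%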;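 also: temperature-sensitive mutant grown at 25 °C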
NALP1 yeast inh – NALP1 inflammasome inhibitors in reconstituted yeast, colorimetric, S. cerevisiae, triplicate retest; S. cerevisiae NALP1/ASC/caspase-1 growth, X-gal OD620, 72 h; inhibition, % at 10 µM; actives 0.61% (n = 280,000); in the data active = inhibition mostly above about 24%, no sharp cut-off; inactive = mostly below about 32%
PfHsp90 set2 – growth inhibition of PfHsp90-expressing yeast, primary screen, antimalarial PfHsp90 inhibitor project, S. cerevisiae, BacTiter-Glo luminescence, single point, set 2; BacTiter-Glo ATP, 48 h; yeast lacking PDR1 and PDR3 efflux regulators; inhibition, % at 9.4 µM; actives 0.32% (n = 310,000);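 active = every replicate shows inhibition above about 80%, whatever the replicate mean, limit read from the data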
TIM10 conf – growth inhibitors of wild-type TIM10 yeast, confirmation, counter-screen for tim10-1 synthetic lethality project, single concentration, luminescence, S. cerevisiae; actives 63% (n = 4,600); S. cerevisiae tim10 strain growth, BacTiter-Glo luminescence, 24 h; inhibition, % at 10 µM; shares compounds with TIM10 inh;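 active = inhibition of yeast growth at or above a set limit in either of two replicates at 10 µM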; also: this counterscreen used the strain with wild-type TIM10
tim23-1 confirm – tim23-1 mutant yeast growth inhibitors, confirmation, luminescence, single concentration; shares compounds with tim23-1 inh; actives 83% (n = 4,400); AID 463218, 2010; S. cerevisiae tim23-1 growth, BacTiter-Glo luminescence, 24 h; inhibition, % at 20 µM;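 active = inhibition above about 39% in either of two replicate wells at 20 µM, limit read from the data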;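 also: temperature-sensitive tim23-1 mutant grown at 25 °C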
Large screens that a line does not name were inactive (follow-up assays come after a bar, where shown); ! = a repeat was not active.

Cc1cc(C)cc(NC(=S)NCc2ccc3c(c2)OCO3)c1	TIM10 inh 42 (no result: NALP1 yeast inh) | TIM10 conf inactive
NC(=O)C1(N2CCCCC2)CCN(c2ccc3nnc(-c4ccccc4)n3n2)CC1	none
C/C=C(\C)CN1CCC(Oc2cc(C(=O)NC3CC3)ccc2OC)CC1	none
CC(=O)c1sc(N/N=C\c2cccc(Br)c2)nc1C	TIM10 inh 41 | TIM10 conf inactive
O=C(COC(=O)CC1CC2CCC1C2)Nc1ccc(F)cc1 (stereo not given)	TIM10 inh 43 | TIM10 conf inactive
NC(=O)COC(=O)C1CSC2(c3ccc(F)cc3)CCC(=O)N12 (stereo not given)	none
c1ccc(CNc2ncnc3ccccc23)cc1	TIM10 inh 81! | TIM10 conf inactive
CCOc1cc(/C=C2/C(=O)ON=C2C)ccc1OCc1ccc(F)cc1	TIM10 inh 43 | TIM10 conf inactive
CC1(C)CC2CC(C)(CN2S(=O)(=O)c2ccc(N)cc2)C1 (stereo not given)	TIM10 inh 54 | TIM10 conf inactive
Cc1ccc(C)c(-n2[nH]c3c4c(ccc3c2=O)C(=O)c2ccccc2C4=O)c1	TIM10 inh 53 | TIM10 conf 73
S=c1[nH]nc(COc2ccc(Cl)cc2)n1C1CCCCC1	TIM10 inh 40 | TIM10 conf inactive
S=C(c1cn(CCOc2ccccc2)c2ccccc12)N1CCCC1	TIM10 inh 50 | TIM10 conf 32
COC1OC2COC(c3ccccc3)OC2C(O)C1NC(C)=O (stereo not given)	none (no result: TIM10 inh, NALP3 yeast inh, tim10-1 inh, tim23-1 inh, NALP1 yeast inh)
COCCOC(=O)c1[nH]c2c(c1C)C(=O)C(C(=O)OC)C(C)C2 (stereo not given)	none
COCCCn1[nH]c2c3c(ccc2c1=O)C(=O)c1ccccc1C3=O	TIM10 inh 42 | TIM10 conf 47
O=C(Nc1ccc(-c2nc3ccccc3[nH]2)cc1)c1ccc2c(c1)OCO2	none
C[C@@H]1[C@H](O)C[C@@]23COC(=O)C2=CCC[C@@H]3[C@@]1(C)CC/C(=C/CO)CO	none (no result: NALP1 yeast inh)
Cc1cccc(OCc2nnc(SCC(=O)N3c4ccccc4CC3C)n2C)c1C (stereo not given)	TIM10 inh 44, tim23-1 inh 54 | TIM10 conf inactive | tim23-1 confirm 42
O=C(Nc1ccc2nc(-c3ccccc3)[nH]c2c1)c1ccco1	TIM10 inh 50 (no result: PfHsp90 set2) | TIM10 conf inactive
COc1ccc(CNC(=S)Nc2cc(C)cc(C)c2)cc1	TIM10 inh 41 | TIM10 conf inactive
C#CCN1C(C)=CC(=O)[C@@H](O)[C@H]1c1ccccc1Br	none (no result: TIM10 inh, NALP3 yeast inh, tim10-1 inh, tim23-1 inh, NALP1 yeast inh)
Cc1cc(NC(=O)c2cccc(Oc3ccccc3)c2)n[nH]1	TIM10 inh 61 | TIM10 conf 66
Cc1ccc(/C=N/NC(=O)c2ccc3c(c2)OCCO3)s1	TIM10 inh 44, tim23-1 inh 59 | TIM10 conf inactive | tim23-1 confirm 65
COc1ccc(-c2cc(C3CC3)nc(N)c2C#N)cc1	none
COCCC(=O)N1CCC(Oc2ccc(C(=O)NCCC3=CCCCC3)cc2)CC1	none
CCOc1ccc(NC(=O)c2ccccc2OCC(=O)c2ccccc2)cc1	TIM10 inh 45 | TIM10 conf inactive
Cc1cccc(NC(=S)N/N=C/c2ccc([N+](=O)[O-])s2)c1	TIM10 inh 58, PfHsp90 set2 100 | TIM10 conf 34
Cc1ccc(C(=O)NCc2ccc3c(c2)OCO3)c(C)c1	TIM10 inh 67 | TIM10 conf inactive
O=C(c1ccco1)N1CCCC(c2nc3c(nnn3Cc3ccc(F)cc3)c(=O)[nH]2)C1 (stereo not given)	none
CCN(CC(=O)Nc1c(F)cccc1F)C(=O)c1nc2nc(C)cc(C)n2n1	none (no result: NALP1 yeast inh)
COc1ccc(CNC(=S)Nc2ccccc2-c2ccccc2)cc1	TIM10 inh 48 (no result: PfHsp90 set2) | TIM10 conf inactive
COc1ccccc1CNC(=O)[C@H](C)NC(=O)C1CCN(C(=O)[C@@H]2CCCN2C(=O)OC(C)(C)C)CC1	none
Cc1ccc(/C=N/NC(=O)c2ccc3ccccc3c2)s1	TIM10 inh 41, tim23-1 inh 68 | TIM10 conf 32 | tim23-1 confirm 73
COc1ccc(/C(C)=N/NC(=O)CNC(=O)c2ccco2)cc1	none
Cc1ccc(C)c(NC(=S)NCc2ccc3c(c2)OCO3)c1	TIM10 inh 41 | TIM10 conf inactive
COc1ccc(NC(=S)NC(C)c2ccncc2)cc1OC (stereo not given)	none
CCC(C)(C)NC(=O)Cc1ccc(OC)c(OC)c1	none (no result: PfHsp90 set2)
CCCCCOC(=O)c1[nH]c2c(c1C)C(=O)C(C(=O)OC)C(C)C2 (stereo not given)	TIM10 inh 43 | TIM10 conf 37
O=C(Nc1cnn(Cc2ccc(Cl)c(Cl)c2)c1)C12CC3CC(CC(C3)C1)C2	TIM10 inh 56 | TIM10 conf 43
O=C(CCn1nnc2ccccc21)NNC(=O)C1CCCCC1	none
CC(/C=C/c1ccco1)=N/NC(=O)CNc1ccccc1C	none
Cc1ccccc1N1C(=O)CC(Sc2nnc(-c3ccccc3)o2)C1=O (stereo not given)	TIM10 inh 44 | TIM10 conf 44
COc1cccc(C(=O)Nn2c(-c3cccs3)nc3ccccc3c2=O)c1OC	TIM10 inh 41 | TIM10 conf 35
C(=C\c1ccccc1)/CSc1nnc(-c2ccncc2)n1Cc1ccco1	none
C#CCOc1nc(Nc2cccc([N+](=O)[O-])c2)nc(OCC#C)n1	TIM10 inh 41 | TIM10 conf 42
O=C(C[C@H]1C[C@H](C(=O)N2CCCCC2)[C@@]2(CCc3ccccc3)c3[nH]c4ccc(Cl)cc4c3CCN2C1=O)NCCC1=CCCCC1	none (no result: NALP3 yeast inh, NALP1 yeast inh)
CN(CC(=O)Nc1ccccc1Cl)C(=O)COC(=O)c1ccc([N+](=O)[O-])s1	TIM10 inh 47 (no result: NALP1 yeast inh) | TIM10 conf 52
CCc1ccc2nc(N(CCN(C)C)C(=O)/C=C/c3cccs3)sc2c1	none
CCc1ccccc1NC(=O)c1ccc([N+](=O)[O-])s1	TIM10 inh 50 | TIM10 conf 43
CC(=O)N1CC(=O)N(Cc2ccccc2)/C(=C/c2ccccc2)C1=O	TIM10 inh 44 | TIM10 conf 40
